# Laboratory results as given in PubChem BioAssay (NCI).
# Compounds without any hit were thinned out: in the full panel of roughly 83,000, 20% have a hit.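 Assay: single dose, 48 h. Readout: percent growth (0 = no net growth; negative = cell death). Active: <10.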 Unmarked numbers belong to inactive results. Calls of active or inactive are those of the source.
# Test system: ACHN renal
# Assay: NCI-60 one-dose screen, 48 h (100 = growth as untreated, 0 = no growth, -100 = all killed)
# Settings: 10 µM unless noted
# Experimental: Growth inhibition of the ACHN human tumor cell line is measured as a screen for anti-cancer activity. Cells are grown in 96 well plates and exposed to the test compound for 48 hours. Compounds are tested at a single concentration, which is 10^-5 M for most compounds. The reported endpoint is percent growth (GI% or GIPRCNT), where numbers from 0 - 100% represent growth inhibition, and numbers from -100% - 0 represent cell death. For example, a value of 40 represents 60% growth inhibition. A value of 0 means no net growth occurred over the course of the experiment. A value of -40 indicates 40% of cells at the beginning of the experiment died by the end of the experiment. A value of -100 means all cells are dead at the end of the experiment.
# NCI-60 Human Tumor Cell Lines Screen was performed using the standard one-dose NCI protocol, which is described in more detail at https://dtp.cancer.gov/discovery_development/nci-60/default.htm.
# Compounds with GIPRCNT values below 10 were considered active. Activity score was based on GIPRCNT using the following formula: […]
# Score is 0 for GIPRCNT values of 100 or above, 50 for GIPRCNT values of 0, and 100 for GIPRCNT values of -100.
row,SMILES,growth
1,CCCCN(Cc1ccc(C(=O)NO)cc1)C(=O)Nc1ccc(OCCCCCCCCCn2cc(CCCCC(=O)N[C@H](C(=O)N3C[C@H](O)C[C@H]3C(=O)NCc3ccc(-c4scnc4C)cc3)C(C)(C)C)nn2)cc1,105%
2,N=C(N)c1ccc(-c2ccc(-c3ccc(Cl)cc3Cl)o2)cc1,-89% (active)
3,Nc1nc(Nc2ccc(Cl)cc2)nn1S(=O)(=O)c1ccc(-c2ccc(F)cc2)cc1,81.8%
4,Cc1nc(Nc2ccc(S(=O)(=O)Nc3cc(C)on3)cc2)c2ccccc2n1,107%
5,CCOC(=O)c1ccc(-c2ccc3cc(OC)ccc3c2)nc1C,96.8%
6,CC(=O)Nc1ccc(-c2cc3c(NCc4ccc(F)cc4)ncnc3s2)cc1,65.5%
7,CS(=O)(=O)c1ccc(-c2nc3cc(Cl)ccc3n2CC(=O)N/N=C/c2ccc(Cl)cc2)cc1,61.5%
8,CC1=NN(c2cccc(Cl)c2)C(=O)/C1=C\c1cn(CC(O)CN2CCCCC2)c2ccccc12 (stereo not given),38.6%
9,Clc1ccc(-c2nnc(Cn3ccnc3)o2)cc1,98.9%
10,CN1CCN(c2ccc3nc(/N=C/c4ccc5sc(-c6ccc([N+](=O)[O-])cc6)nc5c4)sc3c2)CC1,108%
11,C[C@@H]1C(=O)N(C[C@H](Cc2ccccc2)N(Cc2ccccc2)Cc2ccccc2)[C@]1(Cc1ccccc1)C(=O)OC(C)(C)C,63.9%
12,Cc1[nH]c(-c2nc3ccccc3[nH]2)c(C)c1C(=O)N1CCc2sccc2C1,99.5%
13,O[C@H]1CO[C@H]2[C@@H]1OC[C@@H]2Oc1ccc(Nc2nc(Nc3ccc(F)c(Cl)c3)ncc2F)cc1Cl,105%
14,CN(C)CCC(O)(Cc1ccccc1)c1ccccc1 (stereo not given),101%
15,COc1ccc(-c2c(N)n[nH]c2-c2ccccc2O)cc1OC,102%
16,N=C(N)c1ccc(-c2ccc(-c3ccc(Cl)cc3Cl)o2)nc1,12.3%
17,N#Cc1c(N)n2c(nc1=Nc1ccc([N+](=O)[O-])cc1)sc1cc(Cl)ccc12,90.7%
18,COc1cc(-c2ccc(-c3ccc(C(=N)N)nc3)s2)cc(OC)c1OC,47.1%
19,Nc1c(C(=O)c2ccc(Cl)s2)sc2nc3c(cc12)CCCC3,112%
20,CCOc1cc(C2C(Cl)C(=O)N2n2cnnc2)ccc1O (stereo not given),96.7%

row,SMILES,growth
1,COc1cc(NC(=O)c2cc(O)c(CC=C(C)C)c(O)c2)cc2c1O[C@]1(C)CC[C@@H](O)C(C)(C)[C@H]1C2,36.2%
2,N#Cc1cnn2c(-c3ccc(Cl)cc3)nc(NC3CC3)nc12,96.8%
3,COc1cc(NC(=O)c2cccc(-c3cc(=O)c4c(OC)c(OC)c(OC)cc4o3)c2)cc(OC)c1OC,56.7%
4,CC[C@]1(O)C[C@H]2CN(CCc3c([nH]c4ccccc34)[C@@](C(=O)OC)(c3cc4c(cc3OC)N(C=O)[C@H]3[C@@](O)(C(=O)OC)[C@H](OC(C)=O)[C@]5(CC)C=CCN6CC[C@]43[C@@H]65)C2)C1,36.3%
5,CSc1ccc(Cl)c(C(=O)Nc2sccc2C(N)=O)c1,102%
6,Cc1nc(Nc2ccc(NC(=S)Nc3ccccc3)cc2)nc2nc(SCc3ccccc3)[nH]c(=O)c12,107%
7,C=C(C)[C@@H]1CC[C@@]2(C(=O)O)CC[C@]3(C)C(CCC4[C@@]5(C)CCC(OS(=O)(=O)c6ccccc6)C(C)(C)C5CC[C@]43C)C12 (stereo not given in full),49.7%
8,COc1cc(C(=O)/C=C/c2c(-c3ccc(F)cc3)nc3ncccn23)cc(OC)c1OC,47%
9,Nc1c(-c2nc3ccc(Br)cc3c(=O)[nH]2)nnn1-c1ccccc1,71.6%
10,CCCc1cc(=O)oc2c3c(c4c(c12)OC(C)(C)C=C4)O[C@@H](C)[C@H](C)C3=O,84.2%
11,COc1ccc(/C=C2\COc3ccc(O)cc3C2=O)cc1OC,73%
12,CCn1nc(C#Cc2c(C)ccc3c(Nc4ccc(Cl)cc4)nccc23)c2c(N)ncnc21,8.02% (active)
13,C=C1c2c(C)nn(-c3ccc(O)cc3)c2N(C)C23C[C@@H]1C1(C)c4c(C)nn(-c5ccc(O)cc5)c4N(C)C(C)(C[C@H]12)C3 (stereo not given in full),24.6%
14,Cc1nc(Nc2cccc(NC(=O)Nc3ccc(Cl)cc3)c2)c2ccccc2n1,105%
15,N#Cc1c(N)n2c(nc1=Nc1ccc(Cl)cc1)sc1cc(Cl)ccc12,91.3%
16,COC(=O)/C(=C\c1ccc(OC)cc1)C(=O)N1c2ccccc2Sc2ccccc21,58.3%
17,CN(C)c1ccc(-c2cc(-c3ccc(Nc4nc(Nc5ccccc5)nc(Nc5ccc(Cl)cc5)n4)cc3)nc(N)n2)cc1,46.3%
18,COc1ccc(NC(=O)C(=O)c2c[nH]c3ccc(F)cc23)cc1,93.8%
19,CS(=O)(=O)c1ccc(N/N=C/c2c(-c3ccc(S(C)(=O)=O)cc3)[nH]c3ccc(F)cc23)cc1,48.2%
20,Clc1ccc(/C=C/c2nc(Nc3ccc(Cl)cc3)c3ccccc3n2)cc1,105%
